Assay outcomes from PubChem BioAssay.
TDP1 cell noCPT – qHTS for Inhibitors of human tyrosyl-DNA phosphodiesterase 1 (TDP1): qHTS in cells in absence of CPT. DT40 Tdp1-/- hTDP1 cells, no CPT, ATP luminescence, 48 h. Potency, µM (doses to about 46.2 µM), hits mostly inhibitors. 420,000 compounds, 15% hits. AID 686978, 2013; further: nearly all actives have a fitted effect of over 55% in size
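Compound effects on proliferation are scored in DT40 Tdp1-/-;hTDP1 cells in the absence of CPT. ATP levels (CellTiter-Glo luminescence) are recorded after a ≥48 hr, 37 °C incubation.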
TDP1 cell CPT – qHTS for Inhibitors of human tyrosyl-DNA phosphodiesterase 1 (TDP1): qHTS in cells in presence of CPT; 420,000 compounds, 12% hits; chicken DT40 Tdp1-/-;hTDP1 cells + 20 nM CPT, ATP luminescence, 48 h; AID 686979, 2013; Potency, µM (doses to about 46.2 µM), usual class: inhibitors; further: nearly all actives have a fitted effect of over 55% in size
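Chicken DT40 Tdp1-/- cells stably complemented with human TDP1 were seeded at 400 cells/well in medium containing 20 nM camptothecin, exposed to pin-transferred compounds, and grown at 37 °C for at least 48 hr. Viability was read as ATP luminescence.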
PLK1 PBD inh – qHTS for Inhibitors of PLK1-PDB (polo-like kinase 1 - polo-box domain): Primary Screen; Plk1 PBD binding of FITC phosphopeptide, fluorescence polarization; AID 720504, 2013; Serine/threonine-protein kinase PLK1 (Homo sapiens), P53350; 360,000 compounds, 2.8% hits; Potency, µM, actives largely listed as inhibitors; further: series mostly up to about 57 µM; nearly all actives have a fitted effect of over 65% in size
TDP1 inh – qHTS Assay for Inhibitors of Tyrosyl-DNA Phosphodiesterase (TDP1) | 350,000 compounds, 0.28% hits | Potency, µM (series often up to 130 µM), usual class: inhibitors | recombinant TDP1, AlphaScreen DNA substrate cleavage | Tyrosyl-DNA phosphodiesterase 1 (Homo sapiens), Q9NUW8; further: nearly all actives have a fitted effect of over 40% in size
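AlphaScreen read-out: signal falls as enzyme removes the 3' tyrosine-FITC from a 5'-biotinylated DNA oligo (15 nM, 5 min, RT). Enzyme was E. coli-made recombinant Tdp1 at 1 nM, exposed to compound for 15 min beforehand; beads 10 ug/ml, 10 min.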
KAT2A inh – qHTS Assay for Inhibitors of GCN5L2 | AID 504327, 2011 | Potency, µM (highest dose often 58.9 µM), hits mostly inhibitors | Histone acetyltransferase KAT2A (Homo sapiens), Q92830 | GCN5L2 HAT assay, ThioGlo1 CoA-SH fluorescence | 390,000 compounds, 0.21% hits
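Enzyme at 20nM final was mixed with library compounds for 15 min at room temperature. Peptide H3(1-25) at 75uM, acetyl-CoA at 70uM and ThioGlo1 at 50uM were then added. Plates were read immediately and after 20 min (Ex340nm/Em540nm).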
VDR inhibitor – Inhibitors of the vitamin D receptor (VDR): qHTS; Potency, µM, most hits filed as inhibitors; 400,000 compounds, 0.93% hits; VDR-SRC2-3 peptide fluorescence polarization, 2 h; Vitamin D3 receptor (Homo sapiens), P11473
Target sequence (P11473 whole entry, looked up): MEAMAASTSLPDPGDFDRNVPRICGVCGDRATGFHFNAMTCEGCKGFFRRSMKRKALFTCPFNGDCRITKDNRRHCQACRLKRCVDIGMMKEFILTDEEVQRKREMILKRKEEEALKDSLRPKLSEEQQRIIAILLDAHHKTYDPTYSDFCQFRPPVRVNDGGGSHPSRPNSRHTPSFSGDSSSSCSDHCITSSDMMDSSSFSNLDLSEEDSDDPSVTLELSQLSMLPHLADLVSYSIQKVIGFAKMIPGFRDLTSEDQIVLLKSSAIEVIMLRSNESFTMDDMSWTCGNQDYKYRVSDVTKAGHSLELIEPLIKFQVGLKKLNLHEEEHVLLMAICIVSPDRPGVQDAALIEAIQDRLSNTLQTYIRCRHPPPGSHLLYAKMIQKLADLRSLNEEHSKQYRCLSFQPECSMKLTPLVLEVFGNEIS
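Measured by FP: displacement of SRC2-3 coactivator peptide from VDR by library compounds, following a two-hour ambient incubation.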
Each line names hits and unclear results; the compound was inactive in the other large screens. Shown are actives, neighbours in structure and some others; about 18% of the full set was active somewhere. The call rests on the fitted dose curve; in most records, active means well fitted curve in the direction sought with a large enough effect; inconclusive means small, poorly fitted or top-dose-only effect, or another doubt; inactive means no such curve, though single readings can be large; an effect the other way counts as inactive or inconclusive.

Cc1ccc2c(C(=O)CNc3nccs3)c(C)[nH]c2c1	TDP1 cell noCPT inconclusive (no result: PLK1 PBD inh, TDP1 inh, KAT2A inh, VDR inhibitor)
COc1cccc(C(=O)NCC(c2ccc(N(C)C)cc2)N2CCc3ccccc32)c1OC (stereo not given)	TDP1 cell noCPT 15µM, TDP1 cell CPT 15µM (no result: PLK1 PBD inh)
Cc1cccc(S(=O)(=O)Nc2ccc(-n3c(C)nc4ccccc4c3=O)cc2)c1	TDP1 cell noCPT 23µM, TDP1 cell CPT inconclusive
COc1ccc(C2=Nn3c(nnc3-c3ccccc3O)SC2)cc1OC	none (no result: TDP1 cell noCPT, TDP1 cell CPT, PLK1 PBD inh, KAT2A inh, VDR inhibitor)
CCCn1c(=O)n(-c2ccccc2)c(=O)c2sc3ccccc3c21	TDP1 cell noCPT inconclusive (no result: PLK1 PBD inh)
O=S(=O)(NCc1ccc2c(c1)OCO2)c1ccc(F)c(F)c1	none
O=C(COc1ccc(Cl)cc1)Nc1cccc(-c2ccc3nncn3n2)c1	TDP1 cell noCPT 16.4µM
CC1(C(=O)NS(=O)(=O)c2ccc(Cl)s2)CCN1C(=O)C1CCCCC1 (stereo not given)	TDP1 cell noCPT 7.31µM (no result: TDP1 inh, KAT2A inh, VDR inhibitor)
O=C(NCCC1=CCCCC1)C(=O)NCC1OCCCN1S(=O)(=O)c1ccccc1 (stereo not given)	TDP1 cell noCPT inconclusive
CC1CCN(Cc2c(O)ccc3c(=O)c(-c4cccc(Cl)c4)c(C(F)(F)F)oc23)CC1	none (no result: PLK1 PBD inh)
CCn1cc(S(=O)(=O)c2ccc(OC)cc2)c(=O)c2cc(F)c(N3CCC(C)CC3)cc21	TDP1 cell noCPT 26µM, TDP1 cell CPT inconclusive (no result: PLK1 PBD inh)
O=C(N/N=C/c1ccco1)c1cccc(N2Cc3ccccc3C2)c1	PLK1 PBD inh 27µM, VDR inhibitor inconclusive (no result: TDP1 inh)
Cc1cc(=O)n2nc(N3CCCC(C(=O)NCCCN4CC(C)CC(C)C4)C3)sc2n1 (stereo not given)	KAT2A inh inconclusive
O=c1[nH]c(=O)n(Cc2ccco2)c2c1C(C(F)(F)F)(C(F)(F)F)N=C(c1ccc(F)cc1)N2	TDP1 cell noCPT 6.5µM, TDP1 cell CPT 12µM
COc1ccc(OCc2cc(/C=N\NC(=O)c3ccccc3)ccc2OC)cc1	TDP1 cell noCPT 5.2µM, TDP1 cell CPT 4.6µM
CN(CC(=O)Nc1ccc(Cl)c(C(F)(F)F)c1)C(=O)Cc1ccsc1	TDP1 cell noCPT 16µM, TDP1 cell CPT 16µM (no result: TDP1 inh)
O=C(Nc1cccc(Cl)c1)c1ccc2nc(CCc3ccccc3)oc2c1	TDP1 cell noCPT inconclusive, TDP1 cell CPT inconclusive (no result: PLK1 PBD inh)
Cc1nc2c(OCc3ccc(F)c(F)c3)cccn2c1N(C)C(=O)CCC1CCCC1	TDP1 cell noCPT 16.4µM, TDP1 cell CPT inconclusive (no result: TDP1 inh, KAT2A inh, VDR inhibitor)
COc1ccc(/C=N/NC(=O)c2ccoc2C)cc1CN1CCN(c2ccc(F)cc2)CC1	TDP1 cell noCPT 15µM, TDP1 cell CPT inconclusive (no result: TDP1 inh)
Cc1cc(OC(=O)Nc2ccccc2)ccc1Cl	none (no result: TDP1 inh, KAT2A inh, VDR inhibitor)
O=[N+]([O-])c1ccc(NNC(=S)Nc2ccc(F)cc2)cc1	TDP1 cell noCPT 3.3µM, TDP1 cell CPT 4.6µM, PLK1 PBD inh 12µM, VDR inhibitor inconclusive
O=C(CNC(=S)N(Cc1ccccc1F)C1CCCCC1)NCC1CCCO1 (stereo not given)	TDP1 cell noCPT inconclusive, TDP1 cell CPT inconclusive
Cn1c(-c2ccccc2)cnc1SCC(=O)N1CCCc2ccccc21	TDP1 cell noCPT inconclusive, TDP1 cell CPT inconclusive
COc1ccccc1/C=C/C=N/NC(=O)c1cc(-c2ccco2)[nH]n1	TDP1 cell noCPT 18.4µM, TDP1 cell CPT inconclusive, PLK1 PBD inh inconclusive, KAT2A inh inconclusive
COc1ccc(C(=O)Nc2cccc(-c3ccc4nncn4n3)c2)cc1	TDP1 cell noCPT 14.6µM, TDP1 cell CPT 14.6µM
COc1ccc(-c2csc(NC(=O)C3CSC4(C)CCC(=O)N34)n2)cc1 (stereo not given)	none
